Assay results: the supplement of paper PMC6555819

These sequences were tested on PPARg:RXRa 30nM:10nM, anti-RXR (NR concentration 30 nM, RXRa partner concentration 10 nM) (assay: PBM binding z-score (relative to random genomic background probes); higher = stronger binding; sequences stand for … in GC…GCGATTGACAGCGTAGAATGAAGG).
Summary of the method: (§1)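 For binding z-scores, the reference was random background probes on custom Agilent 4×180K protein-binding microarrays. These arrays were incubated 1 h with ligand-free nuclear receptor dimers in PBS pH 7.4, 2% milk, 0.02% Triton X-100, 1 mM DTT, 0.2 mg/mL BSA and 0.4 mg/ml salmon testes DNA. Fluorescence was scanned after antibody detection of each partner (one per run) and regression-normalized.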
In the case of TATGCTAGGTCAGTTGGTCAGCTAACGAGCTGCC, the PBM binding z-score is reported as 0.0933. AGATCGAGGGCACGCTGAGTTGATAGCAGAGTAG gave a PBM binding z-score of 0.155. TCTTGTAGATCAAGCGGGTTAAGAAAGCCTGAGT showed a PBM binding z-score of 2.23. For ATATGTAGGTTATATCCGGGTCATTCAGGCTATG, the PBM binding z-score was 1.69. For CTACCAAGGGGAACAAGGTCGTTGATTACTATTC, the PBM binding z-score was 0.0626. In the case of ACTAGCAGGCCAAGGTTCACTCAAGATTAGTCCG, the PBM binding z-score is reported as 5.04. Work on CGAACTAGGTCATTGACAGGACCGTGAATAGTAA yielded a PBM binding z-score of 3.72. Work on CATACTGGGCCATTCAGAGGTCATTGATCATATG yielded a PBM binding z-score of 1.18. ACTAGCGGGCCAAGTTTGGGTCACTCAAACAAAG showed a PBM binding z-score of -0.66. For CAAACTAGGTCACGAAAGGCCAAAGTCGAATGAC, the PBM binding z-score was 5.71. AATCAAAGTTCAGGACGAGGTAACGTAAAGCACG gave a PBM binding z-score of 0.724. For TAGCCCAGGTCATTGGGCCAGTATAGTACGCATC, the PBM binding z-score was 0.844. Work on GCATATAGGTACTACAAGGTGAAAGTCCGATTGT yielded a PBM binding z-score of 0.264. Work on CATACAGGGTCAGCTAGGCCAGAATAGGGACGGC yielded a PBM binding z-score of 0.879. For ATCTCTAGGTAACAAGATCAGTGAAAGAGAGGAC, the PBM binding z-score was 0.253. ATCTCTAGGTATCCAAGTTCAGTGAATGCCGAAC gave a PBM binding z-score of 0.21. GCAGAAAGGTGAAACGCAGGTAACTCAGGGTGGC gave a PBM binding z-score of -0.0918.

Each sequence was assayed on PPARg:RXRa 90nM:30nM, anti-RXR (NR concentration 90 nM, RXRa partner concentration 30 nM) in the same assay as above.
Summary of the method: as §1
In the case of ATATGTAGGTTACATCCGGGTCATTTAGGCTATG, the PBM binding z-score is reported as 4.38. Sequence CGTAGCAGGCCAGGGTCACTCAAGCATTTCGCTT has a PBM binding z-score of 0.716. Work on CCAGACAGGTGAGAAAGTAACTCAGCCTCGATTA yielded a PBM binding z-score of -0.273. With ACTATTAGTTGACTTAGAGCAACCGATACGACGC the PBM binding z-score was 0.173. Work on GGAACGAGGGCAAGTTGATATCAGAGTTTGATGG yielded a PBM binding z-score of 0.552. ACTATTAGCTGACTTAGGGCAACCGATACGACGC showed a PBM binding z-score of 0.0192. TAGCCTAGGTCATTGGGCCAGCATAGTACGCATC was tested, and the PBM binding z-score was 2.5. For CCTATTAGTTGCCCATAAGGGCAACCGAAGCTCG, the PBM binding z-score was 0.0446. GCTGCTAGGTCAGGTTGGTTAGCTAACGGGTACG showed a PBM binding z-score of 0.079. TTACCAAGGTAAGCTGAGGTCGTTGATCCAACTC was tested, and the PBM binding z-score was -0.31. TCTGCTAGGTCATTTGGTCAGCTAACGAGCTGCC gave a PBM binding z-score of 2.37. TAGCCTAGGTCATTCAGAGGCCAGTATAGAAAGC was tested, and the PBM binding z-score was 1.47. Sequence CTCGAAAGGTCGGTTTAGGTGAGTATACGGATAA has a PBM binding z-score of 0.683. Sequence ACTATTAATTGACTTAGGGCAACCGATACGACGC has a PBM binding z-score of 0.814. With CGCACTAGGTCAGAACAGGACAGTGAAGGATGAT the PBM binding z-score was 3.24. CCTTACGCGTCACTCCAGGTTATAGCATCGGAGT showed a PBM binding z-score of -0.192. In the case of GCTATTCGTTGAAAGGGCAACCGAATGATTCTCG, the PBM binding z-score is reported as 2.16. In the case of TCGAGTAGGCTACCAATGGGGCATTCAGCTTTCT, the PBM binding z-score is reported as 0.625. GATACAGGATCAAGGCCAGAGTACGCGTATTGAT showed a PBM binding z-score of 0.052. GCTGCTAGCTCAGGTTGGTCAGCTAACGGGTACG gave a PBM binding z-score of -0.839. For TCATATAGGTAACGGTGAAAGTCGAACGATATGA, the PBM binding z-score was 2.78. Work on TCAGACAGGTGAAGGTAAGTCAGGTACGCAGTCG yielded a PBM binding z-score of 2.93. Sequence TATGCTAGGTCAGTTGGTCAGCTAACGAGCTGCC has a PBM binding z-score of 0.733. Sequence AGATCGAGGGCACGCTGAGTTGATAGCAGAGTAG has a PBM binding z-score of 0.951. TCTTGTAGATCAAGCGGGTTAAGAAAGCCTGAGT showed a PBM binding z-score of 1.81. ATATGTAGGTTATATCCGGGTCATTCAGGCTATG was tested, and the PBM binding z-score was 3.33. Work on CTACCAAGGGGAACAAGGTCGTTGATTACTATTC yielded a PBM binding z-score of 0.258. In the case of ACTAGCAGGCCAAGGTTCACTCAAGATTAGTCCG, the PBM binding z-score is reported as 6.29. Sequence CGAACTAGGTCATTGACAGGACCGTGAATAGTAA has a PBM binding z-score of 5.79. Work on CATACTGGGCCATTCAGAGGTCATTGATCATATG yielded a PBM binding z-score of 2.26. ACTAGCGGGCCAAGTTTGGGTCACTCAAACAAAG showed a PBM binding z-score of 0.126. In the case of CAAACTAGGTCACGAAAGGCCAAAGTCGAATGAC, the PBM binding z-score is reported as 7.41. AATCAAAGTTCAGGACGAGGTAACGTAAAGCACG gave a PBM binding z-score of 1.26. Work on TAGCCCAGGTCATTGGGCCAGTATAGTACGCATC yielded a PBM binding z-score of 2.6. Work on GCATATAGGTACTACAAGGTGAAAGTCCGATTGT yielded a PBM binding z-score of 0.566. For CATACAGGGTCAGCTAGGCCAGAATAGGGACGGC, the PBM binding z-score was 2. Work on ATCTCTAGGTAACAAGATCAGTGAAAGAGAGGAC yielded a PBM binding z-score of 0.677. Sequence ATCTCTAGGTATCCAAGTTCAGTGAATGCCGAAC has a PBM binding z-score of 0.503. In the case of GCAGAAAGGTGAAACGCAGGTAACTCAGGGTGGC, the PBM binding z-score is reported as 1.39.
